Records with an inconclusive call do not appear. Unmarked numbers belong to inactive results. Active and inactive are the calls of the source. The call rests on the fitted dose curve; in most records, active means well fitted activation curve with a large enough effect; inconclusive means small, poorly fitted or top-dose-only effect; inactive means no such curve, though single readings can be large or run the other way.
Assay: qHTS assay for re-activators of p53 using a Luc reporter: Hit Validation with no p53 Expressed; on activity change, positive = activation: 0% is about no effect
Conditions: p53-null cells, luciferase reporter counter-screen; series mostly up to 46.1 µM; activity change, positive = activation: at the top concentration
Summary of the method: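 Without p53 expression, cells (1000/well, Opti-MEM + 10% FBS) were exposed 24 h at 37 deg C to compounds in a 1:5 series from 10 mM stock (top 46.1 µM in well). Luminescent signal read 10 min after Amplite addition; actives flag unspecific activation.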
Potency means the concentration at half of the fitted maximal effect.

| SMILES | activity change, positive = activation [%] | Potency |
| --- | --- | --- |
| O=C(NC(=S)Nc1ccccc1Br)C1CCCCC1 | 28 | – |
| Fc1ccc(CCNC(=S)Nc2ccc(F)cc2)cc1 | -12.1 | – |
| Cc1csc(NC(=O)/C=C/c2ccco2)n1 | 21.2 | – |
| COc1ccc(NC(=O)c2ccccc2)cc1 | 6.54 | – |
| Oc1cccc2c(NC(=S)Nc3ccc(OC(F)F)cc3)cccc12 | -10.6 | – |
| CC(OC(=O)c1cnccn1)C(=O)Nc1nc(-c2cccc([N+](=O)[O-])c2)cs1 (centres undefined) | -31.6 | – |
| COc1cccc(-c2cn3nc4c(nc3n2)CCCC4)c1 | -34.5 | – |
| O=C(/C=C/c1ccccc1)NC1CCSC1=O (centres undefined) | – | 16.4 µM (active) |
| NS(=O)(=O)c1ccc(CCNCc2cccnc2)cc1 | -31.2 | – |
| Cc1nonc1NCn1nnc2ccccc21 | 2.44 | – |
| CCc1ccc(NC(=O)c2cnn3ccccc23)cc1 | 30.8 | – |
| CC(C)CC(NC(=O)C1CCC(=O)N1)C(=O)NC(CC(C)C)C(=O)N1CCCC1C(N)=O (centres undefined) | 64.4 | – |
| O=C(COC(=O)c1cc2ccccc2oc1=O)Nc1cccc(S(=O)(=O)N2CCCCCC2)c1 | -57.6 | – |
| Fc1cc(NCc2ccccc2)nc(NCc2ccccc2)n1 | 8.92 | – |
| Cc1ccc2nc(NC(=O)c3ccc(Cl)s3)sc2c1 | 12.4 | – |
| O=C(O)c1ccc(N/N=C/c2ccc3ncccc3c2)cc1 | -33.2 | – |
| Cc1ccc(CNc2cc(C(=O)O)ccc2Cl)s1 | 86 | – |
| CCN(CC(=O)NCc1cccs1)c1ccc(S(=O)(=O)N2CCOCC2)cn1 | -11.2 | – |
| Cc1cccc(-n2c(C)cc(/C=N\NC(=O)c3cccs3)c2C)c1 | 32.6 | – |
| COC(=O)c1ccc(/C=C/c2ccc3cccc(OC(C)=O)c3n2)cc1 | 14.5 | – |

| SMILES | activity change, positive = activation [%] | Potency |
| --- | --- | --- |
| CN(C)c1ccc(NC(=O)CCCc2ccccc2)cc1 | 91.2 | – |
| CC(=O)c1ccc(NC(=O)CCc2nnc3ccc(NCc4ccco4)nn23)cc1 | -24.4 | – |
| Nc1c(C(=O)c2ccc(Br)cc2)oc2ccccc12 | 43.6 | – |
| O=C(CC1NC2CCCCC2NC1=O)Nc1ccc2c(c1)OCO2 (centres undefined) | -8.77 | – |
| O=C(Nc1cnc2ccccc2c1)C1COc2ccccc2O1 (centres undefined) | 28.8 | – |
| Cc1cc(=O)[nH]c(N/N=C/c2ccccn2)n1 | 66.1 | – |
| COc1cc(C(=O)NCCc2cn3ccc(C)cc3n2)cc(OC)c1OC | -28.5 | – |
| Cc1ccc(-c2nnc(SCc3ccccc3F)o2)cc1 | 36.2 | – |
| CCOc1ccc(-c2cnc3ccccc3n2)cc1 | -34.8 | – |
| Cc1cc(C)nc(CC(N)=O)n1 | 10.8 | – |
| CCOC(=O)c1sc(NC(=S)NC(=O)c2ccco2)nc1C | 52.4 | – |
| Cc1ccc(C(C)C)c(OCc2ccc(C(=O)N/N=C/c3ccc(O)cc3O)cc2)c1 | -41.7 | – |
| CN1CCc2c(sc(NC(=O)C3COc4ccccc4O3)c2C(N)=O)C1 (centres undefined) | -38.2 | – |
| Cc1ccc2cc(CCNC(=O)c3ccco3)c(=O)[nH]c2c1C | 82.1 | – |
| Cc1ccc(NC(=S)NC(=O)c2cccs2)cc1F | 51.5 | – |
| CC1C(=O)CCN(C(C)(C)C)C1C (centres undefined) | -10.9 | – |
| CC(C)C(=O)Nc1ccc(-c2nc3cccnc3o2)cc1 | 20.2 | – |
| CCCCc1ccc(NC(=S)Nc2ccc(Nc3ccc(OC)cc3)cc2)cc1 | 11.1 | – |
| N#CCc1nc(CSc2nc3ccccc3s2)cs1 | 17.3 | – |
